From PubChem BioAssay AID1159580 (chemical genetic matrix, 2015)
“And” between values parts separate entries of the source, which are not always exact repeats. Equal entries are not always repeated. The whole screen tested about 5,500 compounds, of which about 2,000 (36%) were called active. Not shown: some 18% with an inconclusive outcome. No stated cut-off is given here; in the data, active means normalized growth mostly below about 0.91 (no sharp cut-off); inconclusive means no clear call, values can overlap the other calls; inactive means mostly above about 0.92. Some of the results follow.

Assay: chemical genetic growth profiling, strain panel (AID 1159580);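 further: tested at 20 µM; growth read once vehicle control cultures reached saturation at 30 °C; 1 = growth at the plate median or of vehicle wells; lower values mean less growth of the strain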
Conditions: growth OD

Measured: normalized growth

COCCc1ccc(OCC(O)CNC(C)C)cc1 (stereo unspecified)
inactive: S. cerevisiae deletion strains, locus YJR075W, strain HOC1, active compounds read low 1.01 | S. cerevisiae deletion strains, locus YKL009W, strain mrt4, active compounds read low 1 | S. cerevisiae deletion strains, locus YKL068W, active compounds read low 1.01 | S. cerevisiae deletion strains, locus YKL085W, strain MDH1 (second series), active compounds read low 0.998 | S. cerevisiae deletion strains, locus YKL085W, strain MDH1, active compounds read low 0.998 | S. cerevisiae deletion strains, locus YKL160W, strain elf1, active compounds read low 0.98 | S. cerevisiae deletion strains, locus YKL190W, strain CNB1, active compounds read low 1.01 | S. cerevisiae deletion strains, locus YKR001C, strain vps1, active compounds read low 0.999 | S. cerevisiae deletion strains, locus YKR026C, strain gcn3, active compounds read low 1 | S. cerevisiae deletion strains, locus YKR091W, strain srl3, active compounds read low 0.988 | S. cerevisiae deletion strains, locus YLL001W, strain dnm1, active compounds read low 0.935 | S. cerevisiae deletion strains, locus YLL026W, active compounds read low 0.99 | S. cerevisiae deletion strains, locus YLL041C, strain sdh2, active compounds read low 1 | S. cerevisiae deletion strains, locus YLR027C, strain aat2, active compounds read low 1.02 | S. cerevisiae deletion strains, locus YLR039C, strain RIC1, active compounds read low 0.989 | S. cerevisiae deletion strains, locus YLR058C, strain SHM2, active compounds read low 1.01 | S. cerevisiae deletion strains, locus YLR102C, strain apc9, active compounds read low 1.01 | S. cerevisiae deletion strains, locus YLR113W, strain HOG1, active compounds read low 1.03 | S. cerevisiae deletion strains, locus YLR221C, strain rsa3, active compounds read low 0.955 | S. cerevisiae deletion strains, locus YLR258W, strain gsy2, active compounds read low 1.01 | S. cerevisiae deletion strains, locus YLR262C, strain YPT6 (second series), active compounds read low 1 | S. cerevisiae deletion strains, locus YLR262C, strain YPT6, active compounds read low 1 | S. cerevisiae deletion strains, locus YLR268W, strain sec22, active compounds read low 1.08 | S. cerevisiae deletion strains, locus YLR320W, strain mms22, active compounds read low 0.977 | S. cerevisiae deletion strains, locus YLR330W, strain CHS5, active compounds read low 1.01 | S. cerevisiae deletion strains, locus YLR342W, strain FKS1 (second series), active compounds read low 1.01 | S. cerevisiae deletion strains, locus YLR342W, strain FKS1, active compounds read low 0.993 | S. cerevisiae deletion strains, locus YLR357W, strain rsc2, active compounds read low 0.973 | S. cerevisiae deletion strains, locus YLR370C, strain arc18, active compounds read low 0.99 | S. cerevisiae deletion strains, locus YLR371W, strain rom2, active compounds read low 1.01 | S. cerevisiae deletion strains, locus YLR384C, strain iki3, active compounds read low 0.991 | S. cerevisiae deletion strains, locus YLR418C, strain cdc73, active compounds read low 0.986 | S. cerevisiae deletion strains, locus YML016C, strain PPZ1, active compounds read low 1.01 | S. cerevisiae deletion strains, locus YML032C, strain rad52, active compounds read low 1.03 | S. cerevisiae deletion strains, locus YML120C, strain ndi1, active compounds read low 0.942 | S. cerevisiae deletion strains, locus YML124C, strain tub3, active compounds read low 1.01 | S. cerevisiae deletion strains, locus YMR058W, strain fet3, active compounds read low 0.989 | S. cerevisiae deletion strains, locus YMR078C, strain ctf18, active compounds read low 1.01 | S. cerevisiae deletion strains, locus YMR125W, strain sto1, active compounds read low 0.97 | S. cerevisiae deletion strains, locus YMR129W, active compounds read low 0.996 | S. cerevisiae deletion strains, locus YMR205C, strain PFK2, active compounds read low 0.962 | S. cerevisiae deletion strains, locus YMR223W, strain ubp8, active compounds read low 0.995 | S. cerevisiae deletion strains, locus YMR231W, strain pep5, active compounds read low 0.997 | S. cerevisiae deletion strains, locus YMR263W, strain SAP30, active compounds read low 1.02 | S. cerevisiae deletion strains, locus YMR307W, strain GAS1, active compounds read low 1.02 | S. cerevisiae deletion strains, locus YNL067W, strain RPL9B, active compounds read low 1.02 | S. cerevisiae deletion strains, locus YNL071W, strain lat1, active compounds read low 0.989 | S. cerevisiae deletion strains, locus YNL128W, strain TEP1, active compounds read low 1.01 | S. cerevisiae deletion strains, locus YNL153C, strain GIM3, active compounds read low 1.02 | S. cerevisiae deletion strains, locus YNL175C, strain NOP13, active compounds read low 1.01 | S. cerevisiae deletion strains, locus YNL183C, strain NPR1, active compounds read low 1 | S. cerevisiae deletion strains, locus YNL197C, strain WHI3, active compounds read low 0.984 | S. cerevisiae deletion strains, locus YNL209W, strain ssb2, active compounds read low 0.987 | S. cerevisiae deletion strains, locus YNL224C, strain SQS1, active compounds read low 0.988 | S. cerevisiae deletion strains, locus YNL233W, strain BNI4, active compounds read low 1.01 | S. cerevisiae deletion strains, locus YNL248C, strain rpa49, active compounds read low 0.992 | S. cerevisiae deletion strains, locus YNL250W, strain rad50, active compounds read low 1.01 | S. cerevisiae deletion strains, locus YNL271C, strain bni1, active compounds read low 1.01 | S. cerevisiae deletion strains, locus YNL298W, strain CLA4, active compounds read low 1.02 | S. cerevisiae deletion strains, locus YNL307C, strain MCK1, active compounds read low 1.02 | S. cerevisiae deletion strains, locus YNL322C, strain KRE1 (second series), active compounds read low 0.98 | S. cerevisiae deletion strains, locus YNL322C, strain KRE1, active compounds read low 1 and 0.99 | S. cerevisiae deletion strains, locus YNR049C, strain mso1, active compounds read low 0.978 | S. cerevisiae deletion strains, locus YNR052C, strain pop2, active compounds read low 1.01 | S. cerevisiae deletion strains, locus YOL006C, strain TOP1, active compounds read low 1.07 | S. cerevisiae deletion strains, locus YOL012C, strain htz1 0.79 | S. cerevisiae deletion strains, locus YOL147C, strain pex11, active compounds read low 1.01 | S. cerevisiae deletion strains, locus YOR001W, strain rrp6, active compounds read low 1.03 | S. cerevisiae deletion strains, locus YOR061W, strain CKA2, active compounds read low 1.01 | S. cerevisiae deletion strains, locus YOR069W, strain VPS5, active compounds read low 1.01 | S. cerevisiae deletion strains, locus YOR070C, strain gyp1, active compounds read low 0.995 | S. cerevisiae deletion strains, locus YOR080W, strain dia2, active compounds read low 0.985 | S. cerevisiae deletion strains, locus YOR083W, strain WHI5 (second series), active compounds read low 0.999 | S. cerevisiae deletion strains, locus YOR083W, strain WHI5, active compounds read low 0.981 | S. cerevisiae deletion strains, locus YOR106W, strain vam3, active compounds read low 0.957 | S. cerevisiae deletion strains, locus YOR136W, strain idh2, active compounds read low 1.01 | S. cerevisiae deletion strains, locus YOR144C, strain elg1, active compounds read low 1.01 | S. cerevisiae deletion strains, locus YOR184W, strain ser1, active compounds read low 1.02 | S. cerevisiae deletion strains, locus YOR231W, strain MKK1, active compounds read low 1.03 | S. cerevisiae deletion strains, locus YOR265W, strain rbl2, active compounds read low 0.995 | S. cerevisiae deletion strains, locus YOR270C, strain vph1, active compounds read low 0.975 | S. cerevisiae deletion strains, locus YOR290C, strain snf2, active compounds read low 0.91 | S. cerevisiae deletion strains, locus YOR316C, strain cot1, active compounds read low 1.01 | S. cerevisiae deletion strains, locus YPL051W, strain arl3, active compounds read low 1 | S. cerevisiae deletion strains, locus YPL055C, strain LGE1, active compounds read low 0.989 and 1.01 | S. cerevisiae deletion strains, locus YPL078C, strain atp4, active compounds read low 0.978 | S. cerevisiae deletion strains, locus YPL106C, strain sse1, active compounds read low 0.971 | S. cerevisiae deletion strains, locus YPL240C, strain hsp82, active compounds read low 0.992 | S. cerevisiae deletion strains, locus YPL241C, strain CIN2, active compounds read low 1 and 0.974 | S. cerevisiae deletion strains, locus YPL256C, strain CLN2, active compounds read low 1.1 | S. cerevisiae deletion strains, locus YPR119W, strain clb2, active compounds read low 1.02 | S. cerevisiae deletion strains, locus YPR141C, strain kar3, active compounds read low 1.02 | S. cerevisiae deletion strains, locus YPR163C, strain tif3, active compounds read low 1.02 | S. cerevisiae deletion strains, locus YPR167C, strain met16, active compounds read low 1.01 | S. cerevisiae deletion strains, strain wtn01, active compounds read low 1.05 | S. cerevisiae strains, strain wild type, active compounds read low 1.01
